The results in this text go back to PubChem BioAssay (NCI).

About 83,000 compounds went through this panel and 20% of them were active in at least one assay; those are over-represented in the sample as a whole.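 Step 1: grow cells in 96-well plates. Step 2: add test compound at a single concentration. Step 3: incubate 48 h. Step 4: record percent growth.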 Values without a mark were called inactive. Active and inactive are the calls of the source. How the source made its calls: active means growth percent below 10; inactive means the rest.

Test systems include DU-145 prostate; K-562 leukemia; MALME-3M melanoma; MDA-MB-231 breast; RXF 393 renal; SF-268 CNS; SF-295 CNS; SF-539 CNS; UACC-257 melanoma; M14 melanoma; HCT-15 colon; HT29 colon; SNB-75 CNS; SNB-19 CNS; U251 CNS; PC-3 prostate; SK-MEL-5 melanoma; UACC-62 melanoma; LOX IMVI melanoma; SK-MEL-28 melanoma.
What all share (test): NCI-60 one-dose screen, 48 h (100 = growth as untreated, 0 = no growth, -100 = all killed)
Common to all, as to details: 10 µM unless noted

Turning to `COC1C[C@H](O[C@@H]2C[C@H](O[C@@H]3C[C@H](O[C@@H]4C(=O)c5c(cc6cc(O[C@H]7C[C@@H](O[C@H]8C[C@@H](O)[C@H](O)C(C)O8)[C@H](O)C(C)O7)c(C)c(O)c6c5O)C[C@H]4C(OC)C(=O)[C@@H](O)[C@@H](C)O)OC(C)[C@H]3O)OC(C)[C@@H]2O)OC(C)[C@@H]1O` (stereo not given in full), the growth with DU-145 prostate was 14%; in the assay with K-562 leukemia it was 4.88% (active); in the assay with MALME-3M melanoma it was -59.4% (active); in the assay with MDA-MB-231 breast, -7.44% (active); in the assay on RXF 393 renal it was -50.9% (active); in the assay on SF-268 CNS, 18.3%. In addition, the growth is 7.37% (active) in the assay on SF-295 CNS; -8.29% (active) in the assay with SF-539 CNS; -37.3% (active) in the assay with UACC-257 melanoma; -22.7% (active) in the assay on M14 melanoma; 44.3% in the assay with HCT-15 colon; -8.54% (active) in the assay with HT29 colon. The growth in the assay with SNB-75 CNS was -59% (active); in the assay on SNB-19 CNS, 0.994% (active); in the assay on U251 CNS it was 0.915% (active); in the assay on PC-3 prostate, 9.36% (active); in the assay with SK-MEL-5 melanoma it was -37.9% (active); in the assay on UACC-62 melanoma, -64.7% (active). Besides, the growth is -3.35% (active) in the assay on LOX IMVI melanoma and -22.9% (active) in the assay with SK-MEL-28 melanoma.

For `CN([O-])c1nc(N(C)[O-])nc(N2CCOCC2)n1.CN([O-])c1nc(N(C)[OH2+])nc(N2CCOCC2)n1.[Fe+3]`, the growth in the assay with DU-145 prostate is 63.1% [100 µM]; in the assay on K-562 leukemia, 16.7% [100 µM]; with MALME-3M melanoma, 118% [100 µM]; in the assay with MDA-MB-231 breast, 110% [100 µM]; with RXF 393 renal, 75.5% [100 µM]; with SF-268 CNS it was -14.2% [100 µM] (active). Also, the growth is 10.3% [100 µM] in the assay with SF-295 CNS; 108% [100 µM] with SF-539 CNS; 96.2% [100 µM] with UACC-257 melanoma; 91.7% [100 µM] in the assay on M14 melanoma; 104% [100 µM] in the assay with HCT-15 colon; 102% [100 µM] in the assay with HT29 colon. Also, the growth was 96.1% [100 µM] in the assay with SNB-75 CNS; 108% [100 µM] with SNB-19 CNS; 38.7% [100 µM] with U251 CNS; 65.9% [100 µM] in the assay with PC-3 prostate; 95.5% [100 µM] with SK-MEL-5 melanoma; 81.6% [100 µM] in the assay on UACC-62 melanoma. Further, the growth was 38.9% [100 µM] in the assay with LOX IMVI melanoma and -26.4% [100 µM] (active) in the assay on SK-MEL-28 melanoma.

Turning to `O=C(N/N=C/c1ccc(F)cc1)c1ccc(C(F)(F)F)nc1Nc1cccc(C(F)(F)F)c1`, the growth in the assay with DU-145 prostate was 17.9%; in the assay with K-562 leukemia it was -6.25% (active); in the assay on MALME-3M melanoma, 2.96% (active); in the assay on MDA-MB-231 breast, -11.5% (active); in the assay with RXF 393 renal, -10.7% (active); in the assay on SF-268 CNS it was 9.8% (active). The growth was -44.5% (active) with SF-295 CNS; -0.388% (active) in the assay on SF-539 CNS; -2.34% (active) with UACC-257 melanoma; 19.9% in the assay with M14 melanoma; 0.43% (active) with HCT-15 colon; 1.2% (active) in the assay with HT29 colon. Besides, the growth with SNB-75 CNS was 0.243% (active); in the assay with SNB-19 CNS, 18.4%; in the assay on U251 CNS, -41% (active); with PC-3 prostate, -1.21% (active); in the assay with SK-MEL-5 melanoma, -30.6% (active); in the assay on UACC-62 melanoma it was -6.64% (active). For the same compound, the figures for the growth in the assay with LOX IMVI melanoma and in the assay on SK-MEL-28 melanoma were -23.7% (active) and 12.7%, respectively.

With `O=C1CNC(c2ccccc2)C(c2ccccc2)N1` (stereo not given), the growth in the assay with DU-145 prostate is 102%; in the assay on K-562 leukemia, 120%; in the assay on MALME-3M melanoma, 86.9%; in the assay on MDA-MB-231 breast it was 100%; in the assay with RXF 393 renal, 98.3%; in the assay on SF-268 CNS it was 110%. In addition, the growth in the assay with SF-295 CNS was 109%; in the assay on SF-539 CNS, 100%; in the assay with UACC-257 melanoma, 102%; with M14 melanoma, 97.4%; in the assay on HCT-15 colon it was 104%; in the assay with HT29 colon, 85.2%. The growth with SNB-75 CNS is 75.8%; in the assay with SNB-19 CNS it was 100%; with U251 CNS, 97.5%; in the assay on PC-3 prostate, 81.6%; in the assay with SK-MEL-5 melanoma, 104%; in the assay on UACC-62 melanoma, 96.6%. The growth in the assay with LOX IMVI melanoma was 92.1%; with SK-MEL-28 melanoma it was 171%.

`CCN(CC)CCNC(=O)c1cn2ncnc(Oc3ccc(NC(=O)Nc4ccc(Cl)c(C(F)(F)F)c4)c(F)c3)c2c1C`: the growth with DU-145 prostate is 8.01% (active); in the assay with K-562 leukemia, -23% (active); with MALME-3M melanoma, -89.7% (active); with MDA-MB-231 breast, -82.5% (active); in the assay on RXF 393 renal it was -44.9% (active); in the assay on SF-268 CNS, 43.1%. Besides, the growth is -52.8% (active) in the assay with SF-295 CNS; -79.8% (active) in the assay with SF-539 CNS; -57.4% (active) with UACC-257 melanoma; -83.2% (active) in the assay with M14 melanoma; -38.7% (active) with HCT-15 colon; -42.3% (active) in the assay on HT29 colon. The growth was -7.89% (active) in the assay on SNB-75 CNS; -48% (active) in the assay on SNB-19 CNS; -48.6% (active) in the assay with U251 CNS; 7.99% (active) in the assay on PC-3 prostate; -20.3% (active) with SK-MEL-5 melanoma; -46.2% (active) in the assay on UACC-62 melanoma. For the same compound, the growth was -95.4% (active) in the assay with LOX IMVI melanoma and -86.6% (active) with SK-MEL-28 melanoma.

Consider `C=C(C)[C@@H]1CC[C@]2(C)[C@H](CC=C3[C@@H]4[C@H](C)[C@@H](C)CC[C@]4(CO)CC[C@]32C)[C@@]1(C)CCCN`, for which the growth in the assay with DU-145 prostate is 28.4%; with K-562 leukemia, 1.75% (active); in the assay with MALME-3M melanoma, -79.1% (active); in the assay on MDA-MB-231 breast it was 3.87% (active); with RXF 393 renal, 21.7%; in the assay with SF-268 CNS it was 59%. For the same compound, the growth with SF-295 CNS was 77.2%; in the assay on SF-539 CNS, 13%; with UACC-257 melanoma, -56.7% (active); with M14 melanoma it was -46.2% (active); with HCT-15 colon it was -39.1% (active); in the assay with HT29 colon, -44.5% (active). In addition, the growth was 18.5% in the assay on SNB-75 CNS; 72.3% in the assay on SNB-19 CNS; -74.3% (active) in the assay on U251 CNS; 11% with PC-3 prostate; 67.1% in the assay with SK-MEL-5 melanoma; 79.4% in the assay on UACC-62 melanoma. The growth in the assay on LOX IMVI melanoma was -99% (active); with SK-MEL-28 melanoma, -35.3% (active).

As for `CCCC(=O)NC(c1ccc2c(c1)OCO2)c1ccc2cccnc2c1O` (stereo not given), the growth was 36.5% in the assay with DU-145 prostate; 7.6% (active) with K-562 leukemia; 13.4% in the assay on MALME-3M melanoma; 31.2% in the assay with MDA-MB-231 breast; 18.3% with RXF 393 renal; 15.8% with SF-268 CNS. Also, the growth in the assay with SF-295 CNS is 13.9%; in the assay with SF-539 CNS, 9.93% (active); in the assay on UACC-257 melanoma, 19.1%; with M14 melanoma, 4.9% (active); in the assay with HCT-15 colon, 35%; in the assay with HT29 colon, 25.4%. Also, the growth with SNB-75 CNS was 17.5%; in the assay with SNB-19 CNS it was 29.5%; in the assay with U251 CNS, 14.5%; in the assay on PC-3 prostate, 33.5%; in the assay on SK-MEL-5 melanoma it was -12.4% (active); in the assay with UACC-62 melanoma, -5.34% (active). For the same compound, the growth in the assay with LOX IMVI melanoma is 12%; in the assay on SK-MEL-28 melanoma it was 34.5%.
